Compound activity (PubChem)
Hits are enriched below; roughly 6% of the tested compounds scored in any of these assays.
D1 antagonist: blocks dopamine activation of the human D1 receptor; AID 504652; HEK293 TREx D1 cells, calcium flux, dopamine EC80; stronger effect = lower value; P21728; activity change, negative = inhibition, % at 10 µM; 3.2% of 360,000 active; in the data active means activity change below about -30%; further: on the % scale 0 is the no-effect control and ±100 the full control effect
Target sequence (P21728 whole entry, looked up): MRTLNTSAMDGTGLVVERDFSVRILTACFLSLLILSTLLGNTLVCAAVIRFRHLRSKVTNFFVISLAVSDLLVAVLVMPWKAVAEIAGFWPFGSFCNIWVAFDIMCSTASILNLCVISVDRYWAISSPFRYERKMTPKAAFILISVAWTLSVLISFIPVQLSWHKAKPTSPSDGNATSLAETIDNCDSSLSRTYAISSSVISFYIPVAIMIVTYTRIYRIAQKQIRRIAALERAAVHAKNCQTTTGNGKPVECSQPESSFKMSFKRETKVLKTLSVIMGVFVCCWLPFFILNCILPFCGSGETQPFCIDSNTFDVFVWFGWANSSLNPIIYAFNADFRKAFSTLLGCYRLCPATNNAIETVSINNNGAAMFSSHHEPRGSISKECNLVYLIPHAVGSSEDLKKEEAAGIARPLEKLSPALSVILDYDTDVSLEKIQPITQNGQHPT
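Allosteric or orthosteric antagonism assessed as attenuation of the calcium response to EC80 dopamine, added 180 s after compound, in induced HEK293 Trex D1 cells loaded with no-wash calcium dye.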
D1 PAM: enhances dopamine response at the human D1 receptor; potentiation, % at 10 µM; P21728; HEK293 TREx D1 cells, calcium flux, dopamine EC20 potentiation; 0.036% of 360,000 active; in the data active means potentiation above about 30%; further: 0% is about no effect
DRD3 agonist: D3 dopamine receptor (human) agonism | D3R DiscoveRx beta-arrestin cells, luminescence, 90 min | max activation, % | 0.58% of 410,000 active | AID 652048; in the data active means max activation above about 30%; further: 0% is about no effect
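Agonist-mode cell screen: cells plated at 1500/well and incubated overnight at 37 °C, then exposed to library compounds for 90 min at 37 °C. Detection reagent was added for 30–60 min at room temperature, and luminescence was read.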
D1 agonist: human D1 receptor agonism; HEK293 T-REx D1 cells, calcium flux, agonist mode; activation, % at 2 µM; 1% of 360,000 active; AID 504660; in the data active means activation above about 30%; further: 0% is about no effect
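Tetracycline-induced HEK293 TREx D1 cells, force-coupled to calcium signalling, were dye-loaded with a no-wash calcium kit. Compound was pin-added after a 10 s baseline. Fluorescence was read kinetically at 1 cycle/s for 180 s, with calcium rises flagged as agonism.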
DRD3 antagonist: D3 dopamine receptor (human) antagonism; 2.5% of 360,000 active; D3R cells, DiscoveRx beta-arrestin luminescence, antagonist mode; stronger effect = lower value; P35462; max response, negative = inhibition, %; in the data active means max response below about -50%; inconclusive means no clear call, values can overlap the other calls; further: on the % scale 0 is the no-effect control and ±100 the full control effect
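Cells expressing the human receptor were seeded at 1500 cells/well, incubated overnight at 37 degrees C in 5% CO2, then exposed to library compounds with dopamine controls for 90 minutes at 37 degrees C before luminescent detection.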
Active calls of the source: *; ? = inconclusive; . = no result given.

SMILES	D1 antagonist	D1 PAM	DRD3 agonist	D1 agonist	DRD3 antagonist
Clc1ccc(N/N=C/c2ccncc2)cc1Cl	-34.2*	-10.2	-0.8	3.7	-10.8
CCOc1cc(/C=N/NC(=O)c2cccc([N+](=O)[O-])c2)ccc1OS(=O)(=O)c1ccccc1	6.2	-5.5	-1.6	2.1	-61.2*
O=C(Cc1cccc2ccccc12)NCC(=O)Nc1ccccc1F	-51.2*	-3.0	5.8	0.7	3.5
COc1ccc(N(Cc2nnc3n2CCCCC3)C(=O)Nc2ccc(Cl)cc2)cc1Cl	-11.2	-2.6	-1.7	1.2	.
CCCCNC(=O)C1CCN(Cc2ccc(OCc3ccccc3)cc2)CC1	-15.5	-6.0	-7.2	19.8	0.0
CCc1ccc(C2c3c(oc4ccc(C)cc4c3=O)C(=O)N2c2nc(C)c(C)s2)cc1 (configuration not stated)	12.9	0.5	-4.6	2.2	.
C=CCc1ccccc1OCC(O)CN1CCN(c2ccc(C)cc2)CC1 (configuration not stated)	-49.8*	-11.8	-30.3	1.3	-58.8*
Cc1cc(NC(=O)COC(=O)[C@H](Cc2c[nH]c3ccccc23)NC(=O)c2ccc(F)cc2)no1	-4.7	-5.9	0.4	6.0	-50.5*
CCc1nn2c(=O)cc(COC(=O)c3ccccc3NC(=O)COc3ccc(F)cc3)nc2s1	-3.1	-0.1	0.6	-0.4	.
O=C(NC(=S)Nc1ccccc1)c1cc(-c2ccccc2)nc2ccccc12	13.9	-0.5	-8.8	3.7	-125.1*
CC(=O)c1c(C)[nH]c(C(=O)CN2C(=O)NC(C)(c3ccc(C)cc3)C2=O)c1C (configuration not stated)	8.6	-6.5	-2.1	33.0*	18.6
O=c1ccsn1Cc1ccccc1	6.6	1.6	-24.1	3.2	?
CCOC(=O)c1nnn(-c2nonc2N)c1COc1ccccc1	-8.2	-8.1	-0.8	0.9	-57.8*
COc1ccccc1C(=O)NC1(C(F)(F)F)C(=O)NC(C)=C1C#N (configuration not stated)	4.5	-5.0	2.8	-0.1	.
O=C(CSc1ccsc1[N+](=O)[O-])N1CCN(c2ccccc2)CC1	-31.1*	-9.6	-11.4	0.1	-28.1
COc1ccc(CNC(=O)C(=O)NCC(c2ccco2)S(=O)(=O)c2ccc(Cl)cc2)cc1 (configuration not stated)	.	2.7	4.1	12.1	.
Cc1ccc(CNC(=O)c2cccc(Nc3nc4ccccc4n4nnnc34)c2)cc1	12.6	-2.6	5.0	2.6	.
O=C(CN1C(=O)c2ccccc2S1(=O)=O)NC1CC2CCC1C2 (configuration not stated)	-72.5*	.	-0.3	0.3	0.0
Cc1ccc(-n2nc(C)c3c(C)c(CCC(=O)NCc4ccccc4Cl)c(C)nc32)cc1	-8.6	0.2	4.8	0.8	.
Cc1ccc(N(C)S(=O)(=O)c2ccc(-c3coc(C)n3)cc2)cc1	-38.6*	-5.5	5.6	0.4	.
Cc1ccc(C)c(N(C)C(=O)c2cn(C)c(=O)c3ccccc23)c1	10.8	0.3	-16.6	0.4	.
O=C(NCCc1ccccc1)c1ccc2c(c1)nc1n2CCOC1	-6.4	-1.5	6.1	0.9	.
Cc1csc(SCC(=O)c2cc(C)n(Cc3cccs3)c2C)n1	-16.8	-1.1	0.9	11.2	47.3
COC(=O)c1ccc(COn2nnc3ccccc32)cc1	-35.4*	-4.8	6.3	3.9	-3.9
CC1CCc2nc3ccccc3c(C(=O)OCC(=O)N3CCc4ccccc43)c2C1 (configuration not stated)	-7.7	3.4	2.1	5.0	38.8
SMILES	D1 antagonist	D1 PAM	DRD3 agonist	D1 agonist	DRD3 antagonist
O=C(NN=C1C2CC3CC1CC(Cl)(C3)C2)c1cccs1	-38.6*	-18.4	-1.8	0.2	-3.9
CC1=CCC(C(C)(C)O)CC1 (configuration not stated)	.	.	-12.0	.	.
COc1ccc(C2(C)NC(=O)N(CC(=O)c3cc(C)n(C4CC4)c3C)C2=O)cc1 (configuration not stated)	-9.3	-3.1	-5.4	64.1*	-7.6
CCCN1C[C@H](CSC)C[C@@H]2c3cccc4[nH]cc(c34)C[C@H]21	-88.3*	-5.9	84.4*	51.0*	26.5
COc1cc(OC)c(NC(=O)c2nn(C)c3c2COc2ccccc2-3)cc1Cl	-22.4	-4.5	-4.5	5.2	.
CCn1c(=O)c2cc(C(=O)Nc3cc(C)c(Cl)cc3OC)sc2c2ccccc21	8.9	0.7	3.9	2.9	.
Clc1ccc(/C=N/NC2=Nc3cccc4cccc2c34)cc1	-33.1*	-8.3	5.1	6.7	7.0
Cc1ccc(C(C)C)c(OCCNCc2ccccc2)c1	14.1	5.7	2.8	53.1*	-7.8
O=[N+]([O-])c1ccc(CSc2ccccn2)cc1	-3.8	-0.8	0.7	1.5	8.8
Cc1ccc2cccc(N=Cc3c(C)[nH]n(-c4ccccc4)c3=O)c2n1	2.2	-1.3	-28.2	-0.2	-98.7*
O=c1c2cc(F)ccc2sn1-c1ccccc1	-6.0	-8.2	-16.6	38.9*	-11.5
Cc1cccc(NC(=O)c2c(N)sc3c2CCC(C)C3)c1 (configuration not stated)	19.0	1.6	-7.5	-2.5	.
COc1cc(Nc2ncc3c(n2)CCN(Cc2ccc(OC(C)C)c(OC)c2)C3)cc(OC)c1	3.3	1.4	-6.0	-0.1	.
COc1ccc(CN2COc3ccc4c(-c5ccccc5)cc(=O)oc4c3C2)cc1OC	-3.4	-2.0	-22.3	1.4	.
CC(C)(C)C1CCc2c(sc(NC(=O)CSc3ncn[nH]3)c2C#N)C1 (configuration not stated)	17.0	3.5	35.6*	1.0	21.2
Cc1ccc(-n2c(C)cc(C(=O)CSc3n[nH]c(N)n3)c2C)cc1	3.4	-0.8	38.6*	1.6	32.7
CN(C(=O)CSc1nnc(-c2ccccc2)n1C)C1CCS(=O)(=O)C1 (configuration not stated)	-10.0	-1.1	-0.2	6.5	19.2
O=C(CCn1cncn1)N1CCCC(N2CCN(c3ccc(F)cc3)CC2)C1 (configuration not stated)	9.9	-8.1	-5.7	1.3	11.0
COc1ccc(N(C)C(=O)c2cc(S(=O)(=O)N3CCc4ccccc43)cn2C)c(OC)c1	-54.8*	-3.5	1.5	-0.4	.
O=C(CN1CCCCC1)Nc1ccccc1	-1.6	-3.8	0.0	2.8	2.0
